Screens: PubChem BioAssay, National Center for Advancing Translational Sciences (NCATS)
Hits are enriched below; roughly 3.1% of the tested compounds scored in any of these assays.
PLK1 PBD inh = PLK1 (human) polo-box domain binding inhibition; P53350; Plk1 PBD binding of FITC phosphopeptide, fluorescence polarization; Potency, µM, inactives show max response, negative = inhibition, most hits filed as inhibitors; hit rate 2.8% among 360,000; also: potency is read from the fitted curve at half-maximal effect; series mostly up to about 57 µM; % is scaled to controls: 0 for no effect and ±100 for the full control effect; nearly all actives have a fitted effect of over 65% in size
Target sequence (P53350 whole entry, looked up, the tested form may be a part): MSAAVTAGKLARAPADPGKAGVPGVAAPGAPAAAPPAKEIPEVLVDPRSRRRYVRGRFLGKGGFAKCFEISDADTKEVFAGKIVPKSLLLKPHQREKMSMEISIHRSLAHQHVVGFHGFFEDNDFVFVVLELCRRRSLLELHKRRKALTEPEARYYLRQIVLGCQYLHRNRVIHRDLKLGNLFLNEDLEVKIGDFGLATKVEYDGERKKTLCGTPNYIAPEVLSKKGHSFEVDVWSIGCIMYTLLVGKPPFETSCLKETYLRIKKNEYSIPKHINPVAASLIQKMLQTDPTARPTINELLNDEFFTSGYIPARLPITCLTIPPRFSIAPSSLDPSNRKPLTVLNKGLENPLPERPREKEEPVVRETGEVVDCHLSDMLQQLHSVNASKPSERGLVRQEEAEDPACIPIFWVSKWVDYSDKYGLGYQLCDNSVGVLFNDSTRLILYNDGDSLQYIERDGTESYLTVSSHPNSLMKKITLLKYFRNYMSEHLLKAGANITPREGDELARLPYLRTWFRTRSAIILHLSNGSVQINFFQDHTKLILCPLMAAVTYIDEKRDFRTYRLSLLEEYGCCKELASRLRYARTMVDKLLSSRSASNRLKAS
TSHR antag = blocks TSH signaling through the human TSH receptor | TSHR-expressing cells, TSH-stimulated cAMP HTRF, 2 h; stronger effect = lower value | activity change, negative = inhibition, % at 11.5 µM | hit rate 0.2% among 330,000 | P16473;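 active = activity change below a set negative limit, meaning inhibition stronger than a set level, cut at about -70% in these data; inconclusive = activity change between two set negative limits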; also: % is scaled to controls: 0 for no effect and ±100 for the full control effect
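Cell-based HTRF cAMP assay; TSHR cells + compound, TSH EC80 (4nM final), 2 h, 37 deg C. Lysis with anti-cAMP cryptate and cAMP-d2, 30 min RT, read 665/620 nm.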
VDR inh = blocks the human vitamin D receptor | VDR-SRC2-3 peptide fluorescence polarization, 2 h | Potency, µM, for the others: max response, negative = inhibition, usual class: inhibitors | P11473 | hit rate 0.93% among 400,000; also: potency is read from the fitted curve at half-maximal effect; % is scaled to controls: 0 for no effect and ±100 for the full control effect
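Compounds are added to VDR with labelled SRC2-3 coactivator peptide and held 2 h at room temperature. Inhibition of the VDR–peptide interaction is then read as a change in fluorescence polarization.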
Vif-A3G inh = Vif-A3G binding inhibition; Q9HC16; HeLa A3G-eYFP + Vif (tagged APOBEC3G with the HIV-1 protein that degrades it), YFP fluorescence, overnight; Potency, µM (highest dose often 46.1 µM), for the others: top-dose activity, negative = active, most hits filed as inhibitors; hit rate 0.076% among 410,000; also: potency is read from the fitted curve at half-maximal effect; % is scaled to controls: 0 for no effect and ±100 for the full control effect; nearly all actives have a fitted effect of over 60% in size
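HeLa cells stably expressing Vif and C-terminally eYFP-tagged A3G, seeded overnight at 37 deg C, then exposed to compound by pintool overnight at 37 deg C. Rise in yellow fluorescence (Ex 488/Em 500-530, Acumen) marks blocked Vif-driven A3G degradation.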
Vif-A3F inh = Vif-A3F binding inhibition. HeLa A3F-eYFP + Vif (tagged APOBEC3F with the HIV-1 protein that degrades it), YFP fluorescence increase. Potency, µM (titrated, usually from 46.1 µM), without a hit: at the top dose activity, negative = active. hit rate 0.2% among 390,000. AID 602313; also: potency is read from the fitted curve at half-maximal effect; % of control where 0% means no effect; nearly all actives have a fitted effect of over 65% in size
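Fluorescence increase (Ex 488/Em 500-530) after overnight compound treatment at 37 deg C flags inhibition of Vif-driven A3F-eYFP loss in stable HeLa A3F-eYFP/Vif cells seeded overnight beforehand.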
Active calls of the source: *; u = inconclusive; x = no result shown. Unless noted, calls follow the shape of the dose curve; as a rule, active = well fitted curve in the direction sought with a large enough effect; inconclusive = small, poorly fitted or top-dose-only effect, or another doubt; inactive = no such curve, though single readings can be large; an effect the other way counts as inactive or inconclusive.

SMILES	PLK1 PBD inh	TSHR antag	VDR inh	Vif-A3G inh	Vif-A3F inh
CNc1c(Br)cc(/C=C2\C=Cc3ccccc32)cc1Br	x	x	x	-4.5%	x
Cc1ccc(-c2nn(-c3ccccc3)cc2/C=C/C(=O)Nc2nccs2)cc1	-6.9%	0.8	-1.8%	-5.7%	2.5%
COc1ccc(C2CC(c3ccccc3)Oc3cc(OC)ccc32)cc1 (stereo not given)	x	x	-1.0%	1.4%	x
COCCN(C(=O)CSc1nnc(C)n1Cc1ccccc1)c1c(N)n(Cc2ccccc2)c(=O)[nH]c1=O	26.7µM*	4.2	-1.4%	-0.3%	8.0%
CC(=O)C1=C(O)C=C2Oc3c(C(C)=O)c(O)c(C)c(O)c3C2(C)C1=O (stereo not given)	x	x	-4.5%	x	x
CCC(CC)c1nnc(NC(=O)CS(=O)(=O)c2ccc(C)cc2)s1	11.9µM*	-7.2	44.7µM*	0.4%	2.4%
Cc1c(NC(=O)/C=C/c2cn(-c3ccccc3)nc2-c2ccc(F)cc2)c(=O)n(-c2ccccc2)n1C	10.6µM*	-3.1	u	-9.5%	-3.1%
CCC(=O)Nc1ccc(C=C(C(C)=O)C(C)=O)cc1	-12.8%	-11.4	79.4µM*	-0.4%	1.0%
COc1ccccc1C(=O)Nc1cccc(NC(=O)c2ccccc2C)c1	21.2µM*	18.0	-13.9%	-1.3%	3.4%
CC[N+]1(C)CCC(O)(/C=C/c2ccccc2)C(C(=O)/C=C/c2ccccc2)C1 (stereo not given)	u	x	50.1µM*	-20.9%	5.5%
COc1ccc2[nH]c3c(c2c1)CCNC3C1CC=C(C)CC1 (stereo not given)	-0.1%	14.6	-20.5%	u	2.9%
Cc1ccc(/C(C#N)=C\c2ccc(N3CCOCC3)o2)cc1	11.6%	13.2	u	u	u
CCc1ccc(NCc2cc3ccc(OC)cc3n(CC(=O)Nc3ccc(C(C)C)cc3)c2=O)cc1	x	x	-7.3%	-3.0%	-0.5%
CN1CCN(CC(=O)c2cc(C(C)(C)C)c(O)c(C(C)(C)C)c2)CC1	-25.2%	-14.1	70.8µM*	0.4%	11.8%
CCOC(=O)c1c(C)[nH]c(CCC(=O)NCc2cc(Br)ccc2OC)c1C	x	x	17.9%	5.9%	-6.6%
Cc1ccc(C2NC(=S)N3C(c4ccc(C)cc4)NC(=S)N23)cc1 (stereo not given)	2.0%	x	x	-6.4%	-12.8%
COn1c(=O)c(-c2cccs2)[n+]([O-])c2ccccc21	2.12µM*	-3.9	-0.2%	-8.1%	x
CC12CCC(C(=O)O)(c3nc4cc([N+](=O)[O-])ccc4nc31)C2(C)C (stereo not given)	-13.3%	-5.0	-26.7%	-5.3%	2.4%
Cc1nc2ccc(S(=O)(=O)CCC(=O)Nc3ccc(Cl)cc3)cc2s1	x	x	-4.7%	x	x
O=C(C[n+]1ccccc1Cl)c1ccc(Br)cc1	x	x	x	-4.5%	x
COc1ccccc1N1CCN(C(=O)CSc2ncnc3scc(-c4ccccc4)c23)CC1	15µM*	-19.4	u	0.3%	0.0%
CCOC(=O)N(C)OC(=O)Nc1ccc(Cl)c(Cl)c1	2.12µM*	13.2	-89.8%	-0.5%	1.4%
CC(C)(C)C(=O)Oc1ccc(S(=O)(=O)Nc2ccccc2C(=O)NCC(=O)O)cc1	x	x	9.0%	x	x
CC1CN(c2nnc(-c3ccccc3)c3ccccc23)CC(C)O1 (stereo not given)	21.2µM*	-14.7	-29.6%	0.6%	-8.8%
Cc1ccc(C)c(N2CCN(c3ncnc4c3cnn4-c3ccccc3)CC2)c1	26.7µM*	12.9	u	0.8%	-3.5%
SMILES	PLK1 PBD inh	TSHR antag	VDR inh	Vif-A3G inh	Vif-A3F inh
Cc1ccc(Cc2ccc(C(=O)NNC(N)=S)o2)cc1	26.7µM*	3.8	1.1%	-1.6%	9.9%
COc1cccc(/C=C/C(=O)c2ccc(NC3=NCCCS3)cc2)c1	-7.7%	20.0	u	u	-13.4%
C/C(=N\NC(N)=S)C1=CCC2C3CC[C@H]4CC(O)CC[C@]4(C)C3CC[C@]12C (stereo not given in full)	16.8µM*	-15.9	u	1.0%	6.0%
O=c1ccsn1Cc1ccccc1	2.99µM*	-7.0	u	u	-2.1%
CCCN1C=CC(=CC=C(C#N)C#N)C=C1	76.0%	-14.2	-5.7%	12.6µM*	u
Cc1ccc(SCC(CC(C)C)N2CCN(C)CCC2=O)cc1 (stereo not given)	x	x	-2.2%	-0.1%	x
O=C(CCN1CCC(c2ccccc2)C1)c1cccs1 (stereo not given)	21.2µM*	11.5	u	-11.5%	1.2%
Nc1nc(=S)[nH]c2n[nH]nc12	x	x	x	1.1%	x
CCc1ccc(NC(=O)C2CCCN2S(=O)(=O)c2ccc3c(c2)CCCC(=O)N3)cc1 (stereo not given)	x	x	13.6%	9.7%	-1.3%
Cc1ccc(-n2ncc3c(N4CCN(C)CC4)ncnc32)cc1	x	x	6.2%	0.5%	-3.4%
COc1ccc(CCNC(=O)C2CC(=O)N(c3ccc(C)cc3)C2)cc1OC (stereo not given)	4.2%	-2.8	-4.3%	1.5%	-9.7%
CCCCN1CC(=O)N2[C@@H]3c4cc(OC)ccc4OC[C@@H]3[C@H](C(=O)OCC)[C@]2(C)C1=O	23.8µM*	x	u	0.0%	4.4%
c1csc(Cc2nn3c(-c4n[nH]c5c4CCC5)nnc3s2)c1	2.67µM*	3.5	-18.8%	-8.1%	0.7%
COc1cc(CN2CCNC(=O)C2CC(=O)N(C)Cc2cccnc2)cc(OC)c1 (stereo not given)	15µM*	8.0	-23.5%	-0.3%	-1.5%
CCC1CCc2c(sc(NC(=O)c3cnccn3)c2C(N)=O)C1 (stereo not given)	2.99µM*	18.7	u	-0.9%	-11.0%
C/C(=N\NC(N)=O)C1CC(CC(C)C)C(=O)O1 (stereo not given)	-4.0%	1.4	-8.9%	-8.4%	4.5%
CCCCCOc1ccc(C(=O)CCN2CCOCC2)cc1	29.9µM*	-6.3	u	-21.7%	4.8%
COc1ccc(-c2oc3ccccc3c(=O)c2OC(C)=O)cc1	-20.0%	-0.4	-11.8%	-10.7%	10.0%
O=C(Nc1ccc2oc(-c3ccc4ccccc4c3)nc2c1)c1cc(Cl)ccc1Cl	x	x	-5.6%	3.4%	0.3%
Cc1ccc(-n2ncc3c(N4CCCC4)ncnc32)c(C)c1	-9.3%	-10.4	-3.1%	-0.8%	-5.3%
Cc1cccc(NC(=O)Cn2cc(C(=O)C3CC3)c3ccccc32)c1	-1.9%	33.9	-21.7%	0.8%	0.0%
COC(CNC(=O)c1cn(C)c2ccc(S(=O)(=O)N3CCOCC3)cc2c1=O)OC	2.8%	-118.4*	18.3%	-4.3%	-7.5%
O=C(c1ccncc1)N1CCC[C@@]2(CCN(c3cccc(-c4ccccc4)c3)C2)C1	x	x	39.8µM*	x	x
CCn1nc(C(=O)Nc2ccc3c(c2)OCCO3)c2ccccc2c1=O	-6.0%	x	x	0.0%	-0.2%
